Screening results from PubChem BioAssay.
Vif inh: HIV Vif self-association inhibitors, primary screen, imaging, HEK293T, single point; HEK293T cells, Vif self-association by quenched fluorescence, 24 h; AID 602346, 2012; actives 0.35% (n = 340,000); inhibition, % at 7.49 µM; in the data active means inhibition above about 50%, passing the limit was not always enough; inconclusive means no clear call, values can overlap the other calls; inactive means below about 31%
N-glyco inh: increase of ERlucT glycosylation luciferase signal, primary screen, N-linked glycosylation inhibitor project, D54 ERlucT cells, luminescence, set 2 | D54 ERlucT glycosylation luciferase reporter, 24 h; percent of 100 nM tunicamycin response | reporter increase, % at 12.5 µM | actives 0.23% (n = 360,000) | AID 588692, 2011;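 active means mean luciferase reporter signal, scaled so untreated is 0 and the glycosylation-blocking control 100, at or above a set limit in every replicate; inconclusive means mean reaches the limit but not every replicate does; inactive means mean below the limit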;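 further: luciferase carries N-glycosylation sites so blocking glycosylation raises the light; 0% = median of neutral control wells and 100% = median of 100 nM tunicamycin wells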
Wnt act: Wnt/beta-catenin pathway activators, primary screen, cell-based, plate reader, single point; AID 743398, 2014; actives 1.2% (n = 300,000); Wnt/beta-catenin reporter cell assay, activator; activation, % at 9.35 µM; in the data active means activation above about 30%, passing the limit was not always enough; inconclusive means no clear call, values can overlap the other calls;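 further: 0% = neutral control wells and 100% = positive control wells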
esBAF inh: Bmi1 luciferase reporter increase in mESCs, primary screen, esBAF inhibitor project, mouse ES cells, Bmi1 luciferase knock-in, single point; actives 2% (n = 350,000); 24 h; 100% = twice the neutral-well signal; AID 602393, 2012; reporter increase, % at 12.5 µM; in the data active means activation above about 40%; inconclusive means no clear call, values can overlap the other calls;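 further: 0% = median of the plate's neutral control wells and 100% = double that signal; a rise in the Bmi1 reporter signal indicates esBAF inhibition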
MITF act: activators of MITF-driven TRPM1 promoter reporter, primary screen, cell-based, SK-MEL-5, luciferase, single point; SK-MEL-5 TRPM1-promoter luciferase, 24 h; % of positive control, neutral wells = 0; actives 0.75% (n = 300,000); activation, % at 12.5 µM; AID 588334, 2011;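 active means mean activation of at least 80% with every replicate also reaching 80%; inconclusive means mean reaches 80% but some replicate falls short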;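 further: 0% = neutral control wells and 100% = parthenolide positive control wells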
PvdQ inh: P. aeruginosa PvdQ acylase inhibitors, primary screen, biochemical, fluorescence, plate reader and imaging, single point; PvdQ acylase [Pseudomonas aeruginosa LESB58]; purified PvdQ acylase; inhibition, % at 10 µM; actives 0.063% (n = 340,000); in the data active means inhibition above about 30%, passing the limit was not always enough; inconclusive means no clear call, values can overlap the other calls;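 further: 0% = vehicle neutral wells and 100% = reference inhibitor wells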
* = called active by the depositor; ? = inconclusive; nt = not tested or not shown. Sampled rows, rich in hits. Any-hit rate of the full collection: about 2.9%.

SMILES | Vif inh | N-glyco inh | Wnt act | esBAF inh | MITF act | PvdQ inh
Cc1cc(NC(=O)c2cc([N+](=O)[O-])ccc2Cl)no1 | -10 | 5 | 1 | nt | nt | 88*
O=C(C[C@H]1C[C@@H]2c3cc(NC(=O)Nc4ccc(C(F)(F)F)cc4)ccc3O[C@@H]2[C@H](CO)O1)NCc1ccccn1 | nt | nt | nt | 3 | nt | nt
CN(/N=C/c1ccncc1)c1cnc2ccccc2n1 | -9 | -1 | 37* | nt | 35 | 10
Cc1nc2ccc(NC(=O)c3cccs3)cc2s1 | -2 | 0 | 25 | nt | 121* | 4
Fc1ccc(Oc2ccnc(Cl)n2)c(Cl)c1 | nt | nt | 44* | nt | nt | nt
COC(=O)c1c(NC(C)=O)sc(C(=O)Nc2ccccc2F)c1C | 5 | 2 | 37* | nt | 58 | -8
O=C(C[C@@H]1CC[C@H](NC(=O)Cc2ccccn2)[C@@H](CO)O1)NCCCN1CCOCC1 | nt | nt | nt | -3 | nt | nt
CC(C)N1CCC2(CC1)Oc1ccc(Br)cc1C1CC(c3cccnc3)=NN12 (stereo unspecified) | 9 | 0 | 2 | 4 | nt | 1
CCCC(=O)NC(NC(=S)Nc1ccc(N=Nc2ccccc2)cc1)C(Cl)(Cl)Cl (stereo unspecified) | -6 | 30* | -8 | nt | -48 | 17
CN1c2ccc(-c3ccccc3F)cc2[C@H]2[C@H](CCN2S(=O)(=O)c2ccc(F)cc2)[C@@H]1CO | nt | nt | nt | 0 | nt | nt
C(=N\n1cnnc1)/c1ccc2c(c1)OCO2 | 2 | 3 | -2 | -1 | -8 | 3
Cc1ccc2nc(-c3ccc(NC(=O)CSc4nccc(=O)[nH]4)cc3)sc2c1 | 0 | -10 | nt | nt | 39 | -6
O=Nc1c2cc3ccccc3[nH]c-2c2ccccc12 | -12 | -12 | 74* | -1 | 18 | -24
O=C(COC(=O)c1c[nH]c2ccccc12)NC1CCCC1 | 15 | 1 | 4 | 16 | -4 | -13
CNC[C@@H]1OCCCC[C@H](C)Oc2ccc(NC(=O)Cc3ccccc3)cc2C(=O)N([C@@H](C)CO)C[C@@H]1C | nt | nt | nt | 1 | nt | nt
C=CCNc1oc(-c2ccc(OCC)cc2)nc1C#N | -9 | 0 | 5 | 34 | 35 | -5
Clc1ccc(-c2cnn3c(-c4ccncc4)ccnc23)cc1 | 9 | -12 | 64* | nt | 15 | -7
O=C(c1cccs1)n1cc(C(=S)N2CCOCC2)c2ccccc21 | -2 | -1 | 50* | -8 | -10 | -14
CO[C@@H]1CN(C)C(=O)c2ccc(NC(=O)Cc3ccccc3)cc2OC[C@@H](C)N(C(=O)c2ccccc2F)C[C@@H]1C | nt | nt | nt | 2 | nt | nt
CCCC(=O)Nc1ccc2c(c1)C(=O)N(C)[C@H]1CC[C@@H](CC(=O)NCCc3ccccc3)O[C@H]1CO2 | nt | nt | nt | 3 | nt | nt
c1ccc2c(c1)CCc1c(-c3ccncc3)n[nH]c1-2 | -9 | 15 | 44* | 33 | -14 | -18
COc1ccc(C(C#N)c2nc3ccccc3nc2Cl)cc1 (stereo unspecified) | -13 | -1 | 2 | -3 | -9 | 3
CCC1c2ccc(C)n2CCN1C(=O)Nc1ccccc1C(=O)OC (stereo unspecified) | 1 | 1 | nt | -14 | -12 | -4
O=C(Nc1ccc(-c2nc3ccccc3[nH]2)cc1)c1ccc2c(c1)OCO2 | -8 | 1 | -13 | 45* | -41 | 18
CCOC(=O)c1sc(=NC(=O)c2ccc(F)cc2)n(C)c1C | -2 | -8 | ? | 27 | 58 | 3
SMILES | Vif inh | N-glyco inh | Wnt act | esBAF inh | MITF act | PvdQ inh
C[C@H](Cc1ccccc1)Nc1ncnc2c1ncn2[C@@H]1O[C@H](CO)[C@@H](O)[C@H]1O | 65* | 0 | 7 | 9 | 5 | -10
O=C(Nc1ccccc1F)Nc1ccccc1N1CCCCC1 | 6 | -4 | 47* | 5 | 0 | -14
CC(=O)Nc1ccc(C)c([N+](=O)[O-])c1 | 9 | 1 | 1 | -10 | 0 | -10
Cc1ccc(SC[C@H](CC(C)C)N2CCN(C)CCC2=O)cc1 | -2 | -6 | 7 | 58* | 53 | -4
CN(C)C(=O)C[C@@H]1CC[C@H]2[C@@H](COC[C@@H](O)CN2S(=O)(=O)c2ccccc2)O1 | nt | nt | nt | 3 | nt | nt
CCOc1ccc(NC(=O)c2ccc3c(c2)N(C)CCS3)cc1 | nt | -3 | 37* | 72* | nt | nt
O=C(C[C@H]1CC[C@@H]2[C@H](COC[C@@H](O)CN2C(=O)Nc2ccc(F)cc2)O1)NCC1CC1 | nt | nt | nt | 3 | nt | nt
c1ccc(CNc2c3ccccc3nc3ccccc23)cc1 | -18 | 24 | -1 | 7 | -74 | -6
Cc1ccc2cc(CN(C(=O)c3ccco3)c3ccccc3)c(=O)[nH]c2c1 | -9 | -5 | nt | 54* | 6 | -13
Cc1cc(CNC(=O)c2cc(COc3ccc(F)c(F)c3)on2)nn1C | -13 | -5 | 29 | 65* | 86* | -9
COCCNC(=O)c1cc2nc(-c3ccccc3)cc(C)n2n1 | -21 | 1 | 0 | -10 | 10 | 34*
CN(CC(=O)NCc1ccc(F)cc1)S(=O)(=O)c1ccc(Br)s1 | 2 | 3 | 2 | 5 | -2 | -8
O=C(c1cnsn1)N1CCC(CO)(Cc2cccc(F)c2)CC1 | -3 | -1 | 50* | 70* | 114* | -6
CCNc1oc(COc2cccc(C)c2)nc1C#N | nt | 2 | nt | 45* | 12 | -9
COc1ccc(-c2[nH]ncc2CNC(C)c2ccccc2Cl)cc1F (stereo unspecified) | -3 | -2 | 43* | -8 | 21 | 2
S=C(N/N=C/c1cccs1)NC1CC2CCC1C2 (stereo unspecified) | -6 | -1 | 34* | nt | nt | 2
CCCc1cc(C(=O)Nc2nccs2)cs1 | -5 | -9 | nt | 19 | 95* | 6
CSc1nsc(SCC(=O)Nc2ccc(NC(C)=O)cc2)n1 | 8 | 2 | 2 | 12 | 13 | -22
COc1ccccc1CN1C[C@@H](C)[C@@H](OC)CN(C)C(=O)c2cc(NC(C)=O)ccc2OC[C@@H]1C | nt | nt | nt | -12 | nt | nt
O=C(Nc1ccc(NC(=O)C2CC2)nc1)c1cccs1 | nt | -2 | nt | 36 | 57 | -9
c1ccc(CSc2nnc(-c3cccnc3)o2)cc1 | -6 | 0 | 6 | 42* | 50 | 7
